These results are taken from ChEMBL document CHEMBL3988442, “University of Dundee, Small-Polar-MMV Screening Library” (2021).

Parameters in all cases: scale not given: direction of the effect not stated beside the values
Assay [1] addresses Protein translocase subunit SecA (Escherichia coli (strain K12)) (UniProt P10408). The assay is described as follows: Assay to Identify E. coli SecA ATPase Inhibitors. The assay is classed as functional. The following applies: 30 µM.
The target of assay [2] is T1, Ubiquitin-activating enzyme e1, putative (Leishmania donovani (strain BPK282A1)) (UniProt E9BSI1).
T1 sequence (whole entry): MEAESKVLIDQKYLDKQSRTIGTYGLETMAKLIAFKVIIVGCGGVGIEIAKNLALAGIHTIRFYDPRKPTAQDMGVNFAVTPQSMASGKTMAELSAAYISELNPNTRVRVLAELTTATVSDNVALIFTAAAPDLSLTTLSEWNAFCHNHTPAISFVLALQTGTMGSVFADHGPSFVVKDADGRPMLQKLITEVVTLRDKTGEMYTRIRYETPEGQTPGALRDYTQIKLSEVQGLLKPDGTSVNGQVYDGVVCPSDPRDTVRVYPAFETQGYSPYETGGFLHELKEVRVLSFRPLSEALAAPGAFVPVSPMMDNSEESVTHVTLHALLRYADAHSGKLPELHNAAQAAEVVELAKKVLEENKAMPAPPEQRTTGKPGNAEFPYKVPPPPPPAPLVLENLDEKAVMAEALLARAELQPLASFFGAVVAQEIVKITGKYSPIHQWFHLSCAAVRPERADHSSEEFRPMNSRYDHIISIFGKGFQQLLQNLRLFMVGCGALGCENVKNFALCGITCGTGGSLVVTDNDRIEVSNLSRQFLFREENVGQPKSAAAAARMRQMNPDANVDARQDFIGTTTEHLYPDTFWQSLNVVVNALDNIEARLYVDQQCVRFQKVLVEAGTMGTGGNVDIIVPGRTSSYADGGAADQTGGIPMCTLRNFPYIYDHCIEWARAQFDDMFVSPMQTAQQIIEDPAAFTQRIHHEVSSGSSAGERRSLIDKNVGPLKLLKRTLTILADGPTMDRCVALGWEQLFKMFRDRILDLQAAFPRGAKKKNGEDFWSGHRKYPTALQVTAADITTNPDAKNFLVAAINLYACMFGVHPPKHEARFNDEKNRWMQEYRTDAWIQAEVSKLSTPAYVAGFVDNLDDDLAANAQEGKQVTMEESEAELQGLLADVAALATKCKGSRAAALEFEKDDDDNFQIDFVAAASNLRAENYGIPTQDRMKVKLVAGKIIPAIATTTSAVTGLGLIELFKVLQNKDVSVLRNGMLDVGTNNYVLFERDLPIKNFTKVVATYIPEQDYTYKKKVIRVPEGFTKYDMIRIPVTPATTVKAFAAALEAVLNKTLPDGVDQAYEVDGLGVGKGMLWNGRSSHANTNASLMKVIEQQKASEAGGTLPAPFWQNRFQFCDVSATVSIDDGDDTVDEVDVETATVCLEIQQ
The assay can be described thus: Leishmania donovani Ubiquitin Activating Enzyme (LdE1). The following applies: 30 µM. The assay is classed as functional.

Assay [3] deals with Sialic acid-binding Ig-like lectin 9 (Homo sapiens) (UniProt Q9Y336). The assay can be described thus: Hs-Siglec9 ALPHAscreen SOP 20170721. The note with it: 10 µM. On the technique in general: Alpha assays give light when donor and acceptor beads are brought close together.
A further assay concerns Trypanosoma cruzi. The assay can be described thus: Trypanosoma cruzi phosphomannomutase and mannose-1-phosphate guanylyltransferase assay. The following applies: 10 µM. The assay is classed as functional.
Assay [4] concerns the target T2, Arginase-2, mitochondrial (Homo sapiens) (UniProt P78540).
T2 sequence (whole entry): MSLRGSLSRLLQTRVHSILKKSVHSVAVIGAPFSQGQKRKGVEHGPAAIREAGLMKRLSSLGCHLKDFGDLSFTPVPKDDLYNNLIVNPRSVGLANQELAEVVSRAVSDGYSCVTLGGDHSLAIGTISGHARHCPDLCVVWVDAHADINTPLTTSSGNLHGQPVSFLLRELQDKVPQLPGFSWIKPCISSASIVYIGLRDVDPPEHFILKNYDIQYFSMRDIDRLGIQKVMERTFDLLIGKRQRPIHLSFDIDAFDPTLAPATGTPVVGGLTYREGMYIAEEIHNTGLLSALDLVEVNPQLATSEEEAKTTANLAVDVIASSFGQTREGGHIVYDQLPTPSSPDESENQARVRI
The assay is described as follows: in vitro enzyme assay to detect the production of urea directly proportional to the activity of Arginase II. Further: in the data most compounds retested in dose-response had high values. The assay is classed as functional. The note with it: 33.3 µM.

Assay [5] has as its target T3, Proteasome subunit beta (Trypanosoma cruzi) (UniProt O96673).
T3 sequence (whole entry): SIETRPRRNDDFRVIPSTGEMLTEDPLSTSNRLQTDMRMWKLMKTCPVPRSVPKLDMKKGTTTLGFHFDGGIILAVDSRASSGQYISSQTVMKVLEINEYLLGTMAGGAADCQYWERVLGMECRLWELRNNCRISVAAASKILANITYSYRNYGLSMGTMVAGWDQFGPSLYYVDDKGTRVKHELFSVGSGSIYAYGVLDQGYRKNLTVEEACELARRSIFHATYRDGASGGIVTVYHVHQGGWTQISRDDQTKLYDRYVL
The assay is described as follows: Trypanosoma cruzi proteasome chymotrypsin-like activity (TcProtChymo) assay. Further: in the data most compounds retested in dose-response had high values. The assay is classed as functional. The following applies: 9.37 µM.

Another assay is filed under the species Homo sapiens. The assay is described as follows: To identify inhibition of the IFN signalling (Jak-Stat) pathway via expression of an eGFP reporter gene under the control of an IFN-stimulated response element (ISRE) containing MxA promoter. The note with it: 30 µM. The assay is classed as functional. For orientation: A reporter such as luciferase makes a cellular process visible.

For assay [6], the target named is T4, Tyrosyl-tRNA synthetase, putative (Trypanosoma cruzi (strain CL Brener)) (UniProt Q4DSP6).
T4 sequence (whole entry): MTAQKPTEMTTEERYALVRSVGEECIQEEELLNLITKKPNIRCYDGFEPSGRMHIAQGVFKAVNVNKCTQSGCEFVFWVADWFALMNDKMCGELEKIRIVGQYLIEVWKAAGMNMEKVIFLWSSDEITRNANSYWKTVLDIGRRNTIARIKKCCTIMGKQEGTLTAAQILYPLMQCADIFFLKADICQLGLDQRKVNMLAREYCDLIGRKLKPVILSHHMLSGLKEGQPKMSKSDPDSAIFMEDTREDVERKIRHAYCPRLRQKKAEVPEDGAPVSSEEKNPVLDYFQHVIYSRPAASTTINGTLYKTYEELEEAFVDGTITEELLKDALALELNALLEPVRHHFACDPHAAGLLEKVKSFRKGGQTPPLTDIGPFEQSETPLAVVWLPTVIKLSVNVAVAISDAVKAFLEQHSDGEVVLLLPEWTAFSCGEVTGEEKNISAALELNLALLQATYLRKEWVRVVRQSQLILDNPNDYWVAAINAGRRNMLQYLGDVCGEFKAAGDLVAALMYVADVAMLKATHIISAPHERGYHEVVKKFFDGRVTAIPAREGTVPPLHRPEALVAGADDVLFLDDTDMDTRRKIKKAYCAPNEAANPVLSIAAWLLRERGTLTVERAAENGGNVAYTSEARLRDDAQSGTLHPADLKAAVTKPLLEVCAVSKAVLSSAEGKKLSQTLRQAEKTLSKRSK
The assay can be described thus: Trypanosoma cruzi tyrosyl tRNA synthetase (TcYRS) _High Tyrosine SOP. Further: in the data most compounds retested in dose-response had high values. The following applies: 30 µM. The assay is classed as functional.

Assay [7] deals with T4, Tyrosyl-tRNA synthetase, putative (Trypanosoma cruzi (strain CL Brener)). The assay can be described thus: Trypanosoma cruzi tyrosyl tRNA synthetase (TcYRS) SOP. The assay is classed as functional. The following applies: 30 µM.
In assay [8] the target is Chromo domain-containing protein 1 (Saccharomyces cerevisiae (strain ATCC 204508 / S288c) (Baker's yeast)) (UniProt P32657). The assay is described as follows: ScCHD-1 Enzyme Inhibition Assay. Further: in the data most compounds retested in dose-response had high values. The assay is classed as functional. The following applies: 30 µM.

For some assays here: Measured potencies and affinities stand elsewhere.

Protein translocase subunit SecA (Escherichia coli (strain K12)), sequence (P10408 whole entry): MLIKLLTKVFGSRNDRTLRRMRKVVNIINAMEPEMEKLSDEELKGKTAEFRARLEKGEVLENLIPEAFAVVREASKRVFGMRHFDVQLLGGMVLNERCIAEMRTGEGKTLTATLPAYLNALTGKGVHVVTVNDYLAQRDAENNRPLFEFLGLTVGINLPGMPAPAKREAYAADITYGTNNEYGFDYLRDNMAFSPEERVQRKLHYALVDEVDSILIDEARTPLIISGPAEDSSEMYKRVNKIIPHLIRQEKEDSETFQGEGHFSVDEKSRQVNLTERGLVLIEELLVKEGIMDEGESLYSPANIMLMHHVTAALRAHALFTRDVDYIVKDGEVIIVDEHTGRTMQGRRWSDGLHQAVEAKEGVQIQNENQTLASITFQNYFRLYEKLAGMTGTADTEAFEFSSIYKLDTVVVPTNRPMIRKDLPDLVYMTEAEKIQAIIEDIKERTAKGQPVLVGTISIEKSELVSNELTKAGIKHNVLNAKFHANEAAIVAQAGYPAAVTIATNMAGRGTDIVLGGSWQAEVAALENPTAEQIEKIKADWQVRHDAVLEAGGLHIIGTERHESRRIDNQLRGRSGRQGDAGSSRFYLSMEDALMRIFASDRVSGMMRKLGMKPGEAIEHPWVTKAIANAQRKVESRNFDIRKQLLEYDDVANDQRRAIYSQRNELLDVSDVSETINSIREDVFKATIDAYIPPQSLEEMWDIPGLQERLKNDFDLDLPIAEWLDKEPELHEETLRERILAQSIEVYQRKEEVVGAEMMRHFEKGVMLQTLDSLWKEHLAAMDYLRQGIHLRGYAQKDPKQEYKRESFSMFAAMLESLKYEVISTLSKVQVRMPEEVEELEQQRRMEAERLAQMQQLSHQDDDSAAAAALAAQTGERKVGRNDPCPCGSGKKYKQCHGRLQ
Sialic acid-binding Ig-like lectin 9 (Homo sapiens), sequence (Q9Y336 whole entry): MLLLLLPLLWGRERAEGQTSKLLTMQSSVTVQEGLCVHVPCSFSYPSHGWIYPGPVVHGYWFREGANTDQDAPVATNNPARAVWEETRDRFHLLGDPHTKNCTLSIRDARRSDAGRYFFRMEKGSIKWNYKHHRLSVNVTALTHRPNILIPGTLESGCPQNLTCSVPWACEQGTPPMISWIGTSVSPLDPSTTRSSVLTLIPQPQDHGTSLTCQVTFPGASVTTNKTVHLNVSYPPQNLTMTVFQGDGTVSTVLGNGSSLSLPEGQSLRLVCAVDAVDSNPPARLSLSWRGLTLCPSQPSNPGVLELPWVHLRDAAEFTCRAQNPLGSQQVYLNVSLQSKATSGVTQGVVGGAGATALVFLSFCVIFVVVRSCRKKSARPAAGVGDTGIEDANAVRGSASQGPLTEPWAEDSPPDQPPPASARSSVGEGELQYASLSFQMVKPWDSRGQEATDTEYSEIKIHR
Chromo domain-containing protein 1 (Saccharomyces cerevisiae (strain ATCC 204508 / S288c) (Baker's yeast)), sequence (P32657 whole entry, the tested form may be a part): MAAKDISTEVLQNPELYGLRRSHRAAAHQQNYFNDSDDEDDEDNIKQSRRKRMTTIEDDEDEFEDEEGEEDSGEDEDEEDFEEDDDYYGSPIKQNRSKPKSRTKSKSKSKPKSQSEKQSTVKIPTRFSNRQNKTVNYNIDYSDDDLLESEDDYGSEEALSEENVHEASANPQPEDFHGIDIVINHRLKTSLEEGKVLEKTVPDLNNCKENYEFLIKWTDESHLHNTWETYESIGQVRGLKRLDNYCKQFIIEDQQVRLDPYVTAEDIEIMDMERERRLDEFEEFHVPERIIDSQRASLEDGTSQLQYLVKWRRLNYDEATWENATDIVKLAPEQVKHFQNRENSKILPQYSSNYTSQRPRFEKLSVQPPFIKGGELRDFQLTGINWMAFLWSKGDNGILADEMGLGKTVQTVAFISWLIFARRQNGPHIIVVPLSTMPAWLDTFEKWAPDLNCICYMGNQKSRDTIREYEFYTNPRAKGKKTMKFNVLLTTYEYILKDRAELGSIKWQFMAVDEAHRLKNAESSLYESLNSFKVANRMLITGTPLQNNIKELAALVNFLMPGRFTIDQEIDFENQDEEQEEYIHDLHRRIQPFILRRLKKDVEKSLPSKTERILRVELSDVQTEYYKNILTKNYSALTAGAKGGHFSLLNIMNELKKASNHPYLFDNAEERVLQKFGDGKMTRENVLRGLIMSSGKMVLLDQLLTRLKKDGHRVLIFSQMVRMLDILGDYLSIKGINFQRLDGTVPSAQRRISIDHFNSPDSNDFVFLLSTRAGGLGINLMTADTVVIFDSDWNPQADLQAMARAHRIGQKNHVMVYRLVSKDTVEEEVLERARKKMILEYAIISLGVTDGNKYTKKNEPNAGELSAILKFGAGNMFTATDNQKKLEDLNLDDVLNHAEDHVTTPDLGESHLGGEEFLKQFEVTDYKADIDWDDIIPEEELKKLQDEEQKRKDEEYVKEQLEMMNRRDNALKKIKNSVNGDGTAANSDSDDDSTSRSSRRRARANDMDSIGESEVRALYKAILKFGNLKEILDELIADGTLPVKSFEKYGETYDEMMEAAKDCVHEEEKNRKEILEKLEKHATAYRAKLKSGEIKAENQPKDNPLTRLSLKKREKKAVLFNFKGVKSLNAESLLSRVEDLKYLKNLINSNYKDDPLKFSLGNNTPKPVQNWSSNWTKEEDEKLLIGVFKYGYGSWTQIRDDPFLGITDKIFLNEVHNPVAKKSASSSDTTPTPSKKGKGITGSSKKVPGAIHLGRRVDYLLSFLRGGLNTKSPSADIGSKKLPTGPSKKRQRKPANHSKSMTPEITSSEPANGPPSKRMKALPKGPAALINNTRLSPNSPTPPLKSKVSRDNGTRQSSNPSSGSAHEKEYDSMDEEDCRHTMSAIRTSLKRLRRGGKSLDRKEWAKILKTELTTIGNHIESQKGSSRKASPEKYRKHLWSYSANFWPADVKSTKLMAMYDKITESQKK

As to `C1CC(CN2CCOCC3(CCN(C4CCOCC4)C3)C2)CCO1` (stereo not given), the Percent Effect in assay [1] is -5.96%; in [2], 9.09%; in assay [3], -7.57%; in the assay with Trypanosoma cruzi, 6.13%; in [4], -6.88%; in [5] it was 13.7%. In addition, the Percent Effect was 3.41% in the assay listed under Homo sapiens, 6.84% in assay [6], 10.3% in assay [7] and 0.2% in assay [8].
For `Cc1[nH]c2ccccc2c1-c1ccnc(NCCN2CCOCC2)n1`, the Percent Effect in [1] was -1.25%; in [2], 5.33%; in assay [3] it was -2.88%; in the assay with Trypanosoma cruzi, -7.83%; in [4], -7.54%; in assay [5] it was 14.8%. In addition, the Percent Effect in the assay filed under Homo sapiens is 21.5%; in assay [6] it was -1.58%; in assay [7], -2.56%; in assay [8], -15.1%.
Regarding `Cc1cccc(C(=O)N2CCCN(Cc3cnn(C)c3)CC2)n1`, the Percent Effect in [1] was -0.00911%; in [2], -5.13%; in [3] it was 4.36%; with Trypanosoma cruzi, 1.6%; in [4] it was 6.15%; in assay [5] it was -6.74%. Further, the Percent Effect is 13.4% in the assay filed under Homo sapiens, -0.478% in [6], 1.21% in assay [7] and -3.37% in [8].
Turning to `CCc1ccc(NC(=O)C2OC(c3cccs3)=NN2C(C)=O)cc1` (stereo not given), the Percent Effect was -5.81% in assay [1]; 12% in assay [2]; -5.11% in assay [3]; 3.94% in the assay on Trypanosoma cruzi; -0.443% in assay [4]; 19.2% in assay [5]. Moreover, the Percent Effect in the assay listed under Homo sapiens is 14.4%; in assay [6] it was 1.06%; in [7] it was 10%; in assay [8] it was -26.1%.
As to `CCNC(=O)CCN1CCC(c2cc(N3CCOCC3)nc(C)n2)CC1`, the Percent Effect in assay [1] was -3.37%; in assay [2], 5.41%; in assay [3], 12.8%; in the assay with Trypanosoma cruzi, 5.92%; in assay [4] it was 16.4%; in assay [5], 6.51%. Also, the Percent Effect in the assay filed under Homo sapiens came out at 17.2%; in assay [6], 2.66%; in [7] it was 9.76%; in assay [8] it was 98.8%.
Consider `O=C1CCCc2nccc(-c3ccccc3)c21`, for which the Percent Effect in [1] was 3.95%; in assay [2], 22.7%; in [3], -10%; in the assay on Trypanosoma cruzi it was 2.56%; in assay [4] it was 0.443%; in assay [5] it was 27.1%. The Percent Effect in the assay listed under Homo sapiens is 9.37%; in [6] it was 3.17%; in assay [7], -45%; in [8], -16.7%.
Regarding `Cc1cc(C(=O)NCCn2nc3ccccn3c2=O)[nH]n1`, the Percent Effect in assay [1] is 0.567%; in [2], 12.8%; in assay [3], -9.12%; in the assay with Trypanosoma cruzi, -3.1%; in assay [4] it was 0%; in assay [5], 16.8%. The Percent Effect in the assay listed under Homo sapiens was 8.57%; in assay [6], 1.44%; in [7], 18.1%; in [8], -7.79%.
`COCCOc1cccc(C(=O)N2CCCC(n3ccnc3C)C2)c1` (stereo not given): the Percent Effect in [1] was -2.56%; in assay [2], 13%; in assay [3], 8.18%; in the assay on Trypanosoma cruzi it was 4.85%; in assay [4], -2.25%; in [5], 0.877%. The Percent Effect in the assay filed under Homo sapiens was 1.8%; in assay [6], 0%; in assay [7] it was 18.8%; in assay [8], -12.3%.
Consider `CC(C)CN1CCC2(CCN(C(=O)c3ccc(F)cc3)CC2)C1=O`, for which the Percent Effect is -1.91% in [1]; 19.5% in assay [2]; 0.691% in assay [3]; 1.5% in the assay with Trypanosoma cruzi; 0% in assay [4]; 6.27% in assay [5]. Besides, the Percent Effect in the assay filed under Homo sapiens is -20.9%; in assay [6] it was 11.6%; in [7] it was 22.5%; in assay [8], -8.66%.
Regarding `CCn1nc(C)c(CCNC(=O)C2CCCN(C(=O)N(C)C)C2)c1C` (stereo not given), the Percent Effect was -5.72% in assay [1]; 0% in assay [2]; -0.0434% in [3]; -2.04% with Trypanosoma cruzi; 1.05% in assay [4]; 14.6% in assay [5]. Moreover, the Percent Effect in the assay listed under Homo sapiens is 8.52%; in assay [6], 3.72%; in assay [7], 4.88%; in [8], -3.32%.
Turning to `COc1ccc(S(N)(=O)=O)cc1C(=O)N(C)Cc1cc(C)on1`, the Percent Effect in assay [1] is 1.97%; in assay [2] it was 20.5%; in [3], -20.8%; with Trypanosoma cruzi it was 1.41%; in assay [4], -2.87%; in assay [5] it was 16%. The Percent Effect in the assay listed under Homo sapiens was 15.7%; in assay [6] it was 1.44%; in [7], 18.1%; in assay [8] it was -7.04%.
